# This is a sample that favours compounds with a hit; in the whole collection about 1.6% have one here.
# PERK inhibitor = human PERK inhibition, primary cell-based screen. inhibition, % at 5.6 µM. CHO PERK-DD fusion, SEAP luminescence translation reporter. 0.17% of 220,000 active. Q9NZJ5. AID 1416;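 active = inhibition above the mean inhibition of all tested compounds plus 3 SD, set separately per screening campaign, cut at about 2.9% in these data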;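 also: PERK kinase domain activated by AP20187 dimerizer at 100 nM; 0% = DMSO with dimerizer and 100% = rapamycin at 8.4 µM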
# PABP polyA inh = blocks human PABP binding to poly(A) RNA. P11940. fluorescence polarization. inhibition, % at 35 µM. 1% of 290,000 active. AID 2014;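 also: calls also rest on retests at 20 µM and on dose response follow-up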
# Target sequence (P11940 whole entry, looked up): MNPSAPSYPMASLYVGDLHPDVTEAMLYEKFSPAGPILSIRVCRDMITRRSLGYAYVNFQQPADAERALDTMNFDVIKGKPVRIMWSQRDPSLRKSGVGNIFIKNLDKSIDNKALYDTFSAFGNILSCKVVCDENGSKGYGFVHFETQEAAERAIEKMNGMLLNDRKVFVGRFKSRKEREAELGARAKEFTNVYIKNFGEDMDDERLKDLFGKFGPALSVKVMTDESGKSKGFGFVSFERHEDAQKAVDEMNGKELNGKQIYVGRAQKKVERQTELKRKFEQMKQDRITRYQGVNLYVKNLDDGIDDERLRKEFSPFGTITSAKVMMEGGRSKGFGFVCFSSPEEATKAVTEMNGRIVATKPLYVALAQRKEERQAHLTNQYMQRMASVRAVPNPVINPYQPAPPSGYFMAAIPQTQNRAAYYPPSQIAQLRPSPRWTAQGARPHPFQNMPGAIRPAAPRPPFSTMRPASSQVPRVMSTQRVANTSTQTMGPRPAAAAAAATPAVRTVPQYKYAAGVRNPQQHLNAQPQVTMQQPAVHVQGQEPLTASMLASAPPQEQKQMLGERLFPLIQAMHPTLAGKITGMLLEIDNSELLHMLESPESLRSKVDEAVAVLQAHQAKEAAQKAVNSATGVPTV
# eIF4H FP inh = inhibitors of RNA binding by human eIF4H; inhibition, % at 35 µM; 0.94% of 290,000 active; Q15056; eIF4H fluorescence polarization binding assay;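 also: calls also rest on retests at 20 µM and on dose response follow-up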
# eIF4E-4G inh = eIF4E/eIF4G interaction inhibition in translation initiation. TR-FRET eIF4E-eIF4GI(517-606) binding, 2 h. inhibition, % at 21.7 µM. 0.37% of 220,000 active. AID 782;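 active = inhibition above about 30%, limit read from the data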;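 also: 0% = full FRET control wells and 100% = background wells lacking eIF4GI fragment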
# MLLE-PAM2 inh = inhibitors of microRNA-mediated deadenylation, human PABP1 MLLE binding; 0.36% of 360,000 active; GST-MLLE / FITC-PAM2 fluorescence polarization; inhibition, % at 20 µM; P11940; in the data active = inhibition above about 35%, passing the limit was not always enough;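 also: plate controls were DMSO wells with GST-MLLE for no effect and wells lacking GST-MLLE protein for full effect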
# * = called active by the depositor; ? = inconclusive; . = not tested or not shown; + = active, no number; [ ] = remark or other dose. Unless noted, no rule for the calls is given here.
SMILES,PERK inhibitor,PABP polyA inh,eIF4H FP inh,eIF4E-4G inh,MLLE-PAM2 inh
CN(C)S(=O)(=O)c1cccc(NC(=O)CN2C(=O)NC(Cc3ccccc3)C2=O)c1 (stereo not drawn),.,.,.,.,4
CN(CCNC(=O)c1c[nH]c2c1ccc1ccccc12)CCNC(=O)c1c[nH]c2c1ccc1ccccc12,.,.,.,.,-2
CCc1ccc(N=Nc2ccc(O)c3[nH]cnc23)cc1,.,.,.,.,-129
O=C(Nc1ccccc1Cl)c1cc(C2CCCN(S(=O)(=O)c3cccs3)C2)on1 (stereo not drawn),.,.,.,.,3
CCCCCCCCCCCCCCCC[n+]1ccccc1,.,.,.,.,1
CN(C(=O)CSc1nc(-c2cccs2)nc2ccccc12)C1CCS(=O)(=O)C1 (stereo not drawn),.,.,.,.,-8
Cc1ccccc1NC(=O)CSc1[nH]c(=O)cc(C)c1C#N,1,52*,22*,4,-43
C=CCN(CC=C)C(=S)Nc1ccc2nsnc2c1,0,-6,13,3,52*
Cc1ccc(NC(=O)CSC(N)=O)cc1Cl,0,0,-2,4,41*
O=C(CN1CCN(c2ccc(F)cc2)CC1)Nc1ccccc1Br,.,-4,2,.,12
N#CC(=C=[N-])c1nc2ccccc2nc1-[n+]1cccc(NC(=O)c2ccccc2)c1,1,16,22,14,-6
CC(C)c1ccc(NC(=O)NCc2cccnc2)cc1,.,-4,-9,.,7
CCCCn1cnc2c(SCc3ccc(Br)cc3)nc(N)nc21,.,.,.,.,4
O=C(Oc1ccc(=O)n(-c2ccccc2)n1)c1cccc(Cl)c1,1,4,4,33*,11
COc1ccc(Cn2cnc([N+](=O)[O-])c2)cc1[N+](=O)[O-],3.1*,4,-4,1,5
O=C(COC(=O)CNC(=O)c1ccccc1F)NC12CC3CC(CC(C3)C1)C2,.,.,.,.,-2
Cc1noc(/C=C/Nc2ccc(F)cc2F)c1[N+](=O)[O-],1,16,70,-3,50*
COc1cc(C=Nc2ccccc2C(=O)Nc2ccccc2)cc(OC)c1OC,-1,110*,3.3*,0,9
O=c1nc(/C=C/c2ccc(-c3ccc(F)cc3)o2)cc(C(F)(F)F)[nH]1,0,121*,127,-3,.
O=C(OCn1nnc2ccccc2c1=O)c1cc2ccccc2o1,.,6,-7,98*,-1
CCCCCCCCC[n+]1cccc2c3ccccc3ccc21,0,1,-8,-3,-9
COc1cc(SC)ccc1C(=O)NCC1CCCCC1,.,-4,43,.,3
CC(=O)Nc1ccc(NC(=O)C(NS(=O)(=O)c2cccc3nsnc23)C(C)C)cc1 (stereo not drawn),.,9,0,.,10
Cc1ccc(S(=O)(=O)N2CCN(C(=O)c3ccc4ccccc4n3)CC2)c(C)c1,.,.,.,.,-12
CCCNC(=S)Nc1ccc(Cl)cc1C,1,-6,-9,4,-4
SMILES,PERK inhibitor,PABP polyA inh,eIF4H FP inh,eIF4E-4G inh,MLLE-PAM2 inh
CCOc1cccc(-c2c(C(=O)N/N=C(\C)c3cccnc3)nnn2-c2nonc2N)c1,.,13,-10,.,9
Cc1ccc(NC(=O)c2cc3c(s2)CCCC3)cc1,0,6,-4,-5,-8
COc1ccc(Cl)cc1NC(=O)CN(C)C(=O)C1COc2ccccc2O1 (stereo not drawn),.,.,.,.,-29
O=C(Nc1cc(-c2ccccc2)[nH]n1)c1ccccc1F,1,34,38,-5,1
COC(=O)c1ccccc1NC(=S)NC(=O)c1ccc2c(c1)OCO2,.,-2,-5,.,42*
CC1=CC2=NC(=O)/C(=C\c3cc(C)n(-c4ccccc4)c3C)C(=N)N2O1,2,-3,30,80*[fluorescence artefact?],0
CC(=O)Nc1ccc(NC(=O)CC2Nc3cccc4cccc(c34)NC2=O)cc1 (stereo not drawn),1,84*,106*,.,25
NNc1nnc2c3cc(F)ccc3n(CCc3ccccc3)c2n1,.,-4,-3,.,-6
COc1ccc(CCNC(=O)c2ccc3nc(-c4ccco4)c(-c4ccco4)nc3c2)cc1OC,-1,67*,106*,14,38*
COC(=O)c1[nH]c2ccc(Br)cc2c1NC(=O)CN1CCN(C2CCCCC2)CC1,-2,51*,-12,-3,-112
O=c1c2ccccc2n2c(-c3ccc(F)cc3)nnc2n1Cc1ccccc1,1,+,53*,-1,-15
O=C(Nc1cccc(C(F)(F)F)c1)c1ccc2nc(-c3ccco3)c(-c3ccco3)nc2c1,-1,31*,75*,11,-14
Cc1ccccc1OCC1CNC(=O)O1 (stereo not drawn),0,-3,-8,3,16
O=C(CNS(=O)(=O)c1ccc(Br)s1)NCc1ccccc1,.,-7,2,.,0
c1coc(-c2ccnc3nc(-n4cccc4)nn23)c1,1,+,94*,6,-6
COc1ccc(CCNC(=O)COc2cccc(-n3cnnn3)c2)cc1,.,.,.,.,-1
O=C(CSc1ncnc2ccccc12)NCc1ccc2c(c1)OCO2,-1,55,+,0,-10
CC(=O)Nc1c(Br)cc(N2C(=O)CCC2=O)cc1Br,3.1*,-2,4,-3,1
N#CCCN(C(=S)NC(=O)c1ccco1)c1ccccc1F,0,-1,1,-1,47*
COc1cc(/C=C2\CC/C(=C\c3cc(OC)c(O)c(OC)c3)C2=O)cc(OC)c1O,0,3,56,40*[fluorescence artefact?],-149
CC(=O)O/N=C/c1c(C)c(C=O)n2ccccc12,2,55*,22,5,-6
NNC(=O)c1ccc(N2CCc3ccccc32)c([N+](=O)[O-])c1,1,5,4,-2,-17
Cc1cccc(C)c1NC(=O)CCCN1CC(C)OC(C)C1 (stereo not drawn),3.2*,-6,-6,5,-6
CCOC(=O)CN1C(=O)/C(=C2\SC(=S)N(NC(=O)c3cccnc3)C2=O)c2ccccc21,.,21,6,.,43*
CC1Nc2ncnc(N3CCN(c4ccccc4)CC3)c2N(Cc2ccc(Br)cc2)C1=O (stereo not drawn),.,.,.,.,8
SMILES,PERK inhibitor,PABP polyA inh,eIF4H FP inh,eIF4E-4G inh,MLLE-PAM2 inh
CCCCc1c(C)nc2c(OC)cccc2c1SCC(=O)O,4.2*,4,-2,2,-10
COc1ccc(Cl)cc1NC(=O)CN(C)C(=O)c1cc2c(s1)CCCC2,.,.,.,.,-4
O=[N+]([O-])c1ccccc1C1Nc2cccc3cccc(c23)N1,1,18,53,3,22
CCCS(=O)(=O)N1CCN(Cc2ccccc2C(F)(F)F)CC1,2,12,-14,-6,2
COc1ccccc1NC(=O)COc1ccc(/C=N/NC(=O)CSCc2ccc(Cl)cc2)cc1,3.3*,-6,-4,-31,-1
O=C(COC(=O)c1cccc([N+](=O)[O-])c1)NCC1CCCO1 (stereo not drawn),1,56*,+,-2,-8
COc1cc(C(=O)OCC(=O)Nc2cc(S(=O)(=O)N3CCOCC3)ccc2C)ccc1OCC(C)C,.,.,.,.,-32
CC(=O)N1CCc2cc(N=NC3=C(O)CC(C)(C)CC3=O)ccc21,1,6.5*,101*,6,-95

# Screens (PubChem BioAssay)
